# Assay results from paper PMC4336329 (PLoS ONE, 2015).
# Out of some 310,000 compounds screened, about 14,000 (4.5%) showed an effect of 50% or more. The effect is printed as a negative number. This excerpt belongs to a sample that is enriched for strong results.
# Molecular target: human ether-à-go-go-related gene (hERG) potassium channel (human, UniProt Q12809)
# Test: primary screen, population patch clamp on CHO cells stably expressing hERG; higher = less effect of the substance
# 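Also: peak tail current of the secondary pulse compared with the same well before compound.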
# Sequence of human ether-à-go-go-related gene (hERG) potassium channel (Q12809 whole entry, looked up): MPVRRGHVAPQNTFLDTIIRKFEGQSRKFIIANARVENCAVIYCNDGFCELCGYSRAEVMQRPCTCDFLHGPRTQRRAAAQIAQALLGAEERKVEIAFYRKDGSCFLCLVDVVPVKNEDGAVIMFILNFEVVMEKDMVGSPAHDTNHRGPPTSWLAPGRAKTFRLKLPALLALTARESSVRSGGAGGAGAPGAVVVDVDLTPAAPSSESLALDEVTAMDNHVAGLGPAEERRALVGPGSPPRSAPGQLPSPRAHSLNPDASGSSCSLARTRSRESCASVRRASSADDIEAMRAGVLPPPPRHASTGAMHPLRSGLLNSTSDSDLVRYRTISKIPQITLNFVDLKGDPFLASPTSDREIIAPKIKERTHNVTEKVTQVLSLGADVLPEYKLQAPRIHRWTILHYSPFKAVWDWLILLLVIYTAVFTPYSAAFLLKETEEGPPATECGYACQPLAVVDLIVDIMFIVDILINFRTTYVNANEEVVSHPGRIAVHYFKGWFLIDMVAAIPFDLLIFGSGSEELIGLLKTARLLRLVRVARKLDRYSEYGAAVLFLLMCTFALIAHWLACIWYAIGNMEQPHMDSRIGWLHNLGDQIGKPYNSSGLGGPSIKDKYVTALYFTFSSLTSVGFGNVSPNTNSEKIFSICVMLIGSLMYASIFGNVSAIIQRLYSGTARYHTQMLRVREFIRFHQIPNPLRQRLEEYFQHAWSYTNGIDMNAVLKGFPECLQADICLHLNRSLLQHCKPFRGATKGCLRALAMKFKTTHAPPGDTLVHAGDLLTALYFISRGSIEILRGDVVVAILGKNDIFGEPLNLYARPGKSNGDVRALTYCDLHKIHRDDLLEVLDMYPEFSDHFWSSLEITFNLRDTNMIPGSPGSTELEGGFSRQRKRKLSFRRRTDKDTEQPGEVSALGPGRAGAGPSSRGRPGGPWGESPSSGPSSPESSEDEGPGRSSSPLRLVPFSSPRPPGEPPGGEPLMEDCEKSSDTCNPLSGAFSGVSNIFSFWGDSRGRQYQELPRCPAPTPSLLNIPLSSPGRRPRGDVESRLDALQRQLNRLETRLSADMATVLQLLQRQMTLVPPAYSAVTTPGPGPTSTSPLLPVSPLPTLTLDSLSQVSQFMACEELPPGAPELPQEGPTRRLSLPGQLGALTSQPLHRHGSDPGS
row,Compound,"hERG current change (%, negative = inhibition) at 10uM [%]"
1,O=C(c1cccc(F)c1)N1CCN(Cc2ccco2)CC1,4.78
2,COc1cccc(OCC(O)CN2CCN(CCN3C(=O)c4cccc5cccc(c45)C3=O)CC2)c1.Cl (stereo not drawn),-59.2
3,NS(=O)(=O)c1ccc2nc(NC(=O)c3ccncc3)sc2c1,13.9
4,COCCN(C(=O)C1CC(=O)N(Cc2ccccc2)C1)c1nc(-c2ccc([N+](=O)[O-])cc2)cs1 (stereo not drawn),-29.7
5,CCOC(=O)C1CCN(C(=O)CNC(=O)c2nn(-c3ccc(OC)c(Cl)c3)c(=O)c3ccccc23)CC1,-55
6,O=C(c1ccc(Br)s1)N1CCCC1,-5.86
7,COc1ccc(/C=N/NC(=O)c2cccc([N+](=O)[O-])c2)cc1OC,5.28
8,O=C(CSc1ccc(Cl)cc1)NCc1ccncc1,-14.2
9,O=C(CN1CCOCC1)NCCc1ccccc1,16.4
10,NC(=O)NC(CC(=O)N1CCc2ccccc2C1)c1ccc(Cl)cc1 (stereo not drawn),2.09
11,CN(CC(=O)NC1CC(C)(C)NC(C)(C)C1)S(=O)(=O)c1ccc(Br)cc1,-2.22
12,CCN(CC)CCN(C(=O)c1cc2ccccc2cc1OC)c1nc2ccc(F)cc2s1.Cl,-11.8
13,O=C(O)c1ccc2c(c1)OCCOCCOCCOCCOCCO2,-64
14,COc1ccc(-c2noc(CCC(=O)N3CCN(Cc4ccccc4)CC3)n2)cc1,-32.8
15,Cc1cccc2cc3c(NC(=O)CC(C)C)nn(C)c3nc12,10.2
16,NS(=O)(=O)c1ccc(CCNCC(=O)NC2CC2)cc1,-64.1
17,O=C(O)C(=O)O.O=[N+]([O-])c1cccc(OCCCN2CCC(Cc3ccccc3)CC2)c1,-78.1
18,CCOC(=O)c1cc(-c2ccc3c(c2)OCCO3)nc2c1c(C)nn2CCC#N,3.85
19,Cc1ccccc1-c1nnn(Cc2ccc(F)cc2Cl)n1,10.6
20,CCCCCn1c(=O)[nH]c2cc(C(=O)NCCCN3CCCCC3)ccc2c1=O,-33.5
21,COc1ccc(CNC(=O)CN(c2cccc(OC)c2)S(C)(=O)=O)cc1,2.47
22,CNC(=O)c1cc(-c2ccc(Cl)cc2)n(-c2ccccc2)n1,4.41
23,CC(=O)N1CCc2c(sc(NC(=O)C3CCN(S(=O)(=O)c4cccs4)CC3)c2C(N)=O)C1,-29.4
24,COc1ccc(NC(=O)C(C)SCc2ccccc2)cc1OC (stereo not drawn),-1.56
25,COc1ccc(CCNC2CCCCC2)cc1.O=C(O)C(=O)O,-15.9
26,Cc1ccccc1C1=NC(C(F)(F)F)(C(F)(F)F)c2c(n(-c3ccc(F)cc3)c(=O)[nH]c2=O)N1,12.5
27,COc1ccc(OCCSc2nc(N)cc(=O)[nH]2)cc1,-1.77

row,Compound,"hERG current change (%, negative = inhibition) at 10uM [%]"
1,CC(C)(Oc1ccc(Cl)cc1)C(=O)NCCCn1ccnc1,-21.2
2,CCOc1cc(C=O)cc(Br)c1OCC(N)=O,2.71
3,COc1ccc(NC(=O)c2ccccc2Oc2ccccc2)c(OC)c1,1.42
4,COCCn1nnnc1C(c1ccccc1)N1CCN(Cc2ccc3c(c2)OCO3)CC1.Cl (stereo not drawn),-21.6
5,C=CCn1c(Cc2csc(N)n2)nnc1SCC(=O)OCC,-0.614
6,O=C(CN1CCN(C(=O)c2c(F)cccc2F)CC1)Nc1ccccc1C(F)(F)F,-20.9
7,COc1ccc(CNC(=O)C(=O)NCC2CCCO2)cc1 (stereo not drawn),9.7
8,COc1ccc(/C=C/C(=O)Nc2ccccc2C(=O)NCC(c2ccc(OC)cc2)N(C)C)cc1 (stereo not drawn),-49.6
9,O=C(NCc1cccnc1)c1ccc(COc2ccc(Cl)cc2)cc1,-58.6
10,Cc1cc(C(=O)NCCC2=CCCCC2)c(C)o1,7.75
11,CN(C(=O)CCS(=O)(=O)c1ccc2c(c1)oc(=O)n2C)C1CCCCC1,3.68
12,Cc1ccn(CCNC(=O)C2CCC(=O)N(CCc3ccc(Cl)cc3)C2)n1 (stereo not drawn),-55.3
13,COCCN(C(=O)c1ccco1)c1nc(-c2ccccc2)cs1,4.36
14,Cc1cc(N/N=C/c2ccc(O)cc2)c2cccc(C)c2n1,-51.6
15,Cc1cc(C)c(C)c(S(=O)(=O)NCCN2CCOCC2)c1C,-9.48
16,CCOC(=O)N1CCN(S(=O)(=O)c2ccc([N+](=O)[O-])cc2)CC1,-23.9
17,O=C(CCNS(=O)(=O)c1ccc(Br)cc1)NC1CCN(Cc2ccccc2)CC1,-61.9
18,CN1CCN(c2ccccc2NC(=O)COc2ccc(Cl)cc2)CC1,-59.9
19,Cc1cc(C)c2sc(N(CCCN(C)C)C(=O)c3ccc(S(=O)(=O)N(C)Cc4ccccc4)cc3)nc2c1.Cl,-13.5
20,COc1cccc(/C=C2\SC(=S)N(CCC(=O)NNC(=O)c3ccccc3OC)C2=O)c1,18.5
21,N#CC[N+]1(CCCNP2(=O)C=C(c3ccccc3)OC(c3ccccc3)=C2)CCOCC1.[Cl-],-63.5
22,COc1ccc(CSc2nc3ccccc3c(=O)[nH]2)cc1F,36.6
23,CC(C)n1cnnc1SCC(=O)Nc1cccc(S(=O)(=O)N(C)c2ccccc2)c1,-12.4
24,O=C(Nc1ccccc1C(=O)O)c1cc(S(=O)(=O)N2CCOCC2)cs1,-66.4
25,Cc1ccc(N(Cc2ccccc2)C(=O)c2cc(S(=O)(=O)N3CCOCC3)ccc2C)cc1,-27.4
26,CCN(C(=O)COC(=O)c1ccccc1NC(=O)c1ccco1)C1CCS(=O)(=O)C1 (stereo not drawn),-72.1
27,O=C(C1CCCN(Cc2ccccc2F)C1)N1CCc2ccccc2C1.O=C(O)C(=O)O (stereo not drawn),-22.6
